Compound activity as filed in PubChem.
D1 agonist – Allosteric Agonists of the Human D1 Dopamine Receptor: qHTS. 360,000 tested, 1% active. HEK293 T-REx D1 cells, calcium flux, agonist mode. D(1A) dopamine receptor (Homo sapiens), P21728. activation, % at 2 µM; in the data active = activation above about 30%; also: 0% is about no effect
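Agonism was scored from calcium flux recorded over 180 s (1 read/s) after pintool compound addition, following a 10-cycle baseline. Cells were inducible force-coupled HEK293 TREx D1, plated overnight at 30 C and loaded with no-wash calcium dye.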
D1 potentiator – Potentiators of Human D1 Dopamine Receptor: qHTS; HEK293 TREx D1 cells, calcium flux, dopamine EC20 potentiation; AID 504651, 2011; 360,000 tested, 0.036% active; D(1A) dopamine receptor (Homo sapiens), P21728; potentiation, % at 10 µM; in the data active = potentiation above about 30%; also: 0% is about no effect
D3 ag – qHTS of D3 Dopamine Receptor Agonist: qHTS. D(3) dopamine receptor (Homo sapiens), P35462. D3R DiscoveRx beta-arrestin cells, luminescence, 90 min. max activation, %. 410,000 tested, 0.58% active; in the data active = max activation above about 30%; also: 0% is about no effect
Target sequence (P35462 whole entry, looked up): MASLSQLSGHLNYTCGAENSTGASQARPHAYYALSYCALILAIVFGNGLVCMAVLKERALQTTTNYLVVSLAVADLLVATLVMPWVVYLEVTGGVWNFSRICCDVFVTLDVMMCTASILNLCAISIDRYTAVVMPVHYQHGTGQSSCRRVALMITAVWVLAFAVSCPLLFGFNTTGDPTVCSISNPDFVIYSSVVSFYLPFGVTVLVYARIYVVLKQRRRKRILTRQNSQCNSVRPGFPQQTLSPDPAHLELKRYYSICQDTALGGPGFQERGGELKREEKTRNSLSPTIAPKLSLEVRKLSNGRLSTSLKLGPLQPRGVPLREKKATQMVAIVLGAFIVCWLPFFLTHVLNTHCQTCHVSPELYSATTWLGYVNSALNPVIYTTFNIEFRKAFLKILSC
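Agonist-mode cell screen: cells plated at 1500/well and incubated overnight at 37 °C, then exposed to library compounds for 90 min at 37 °C. Detection reagent was added for 30–60 min at room temperature, and luminescence was read.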
D1 antag – Antagonist of Human D 1 Dopamine Receptor: qHTS; HEK293 TREx D1 cells, calcium flux, dopamine EC80; hits give low values; activity change, negative = inhibition, % at 10 µM; 360,000 tested, 3.2% active; AID 504652, 2011; in the data active = activity change below about -30%; also: % is scaled to controls: 0 for no effect and ±100 for the full control effect
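Inducible Hek293 Trex D1 cells (tetracycline, overnight, 30 C). Calcium dye 30–90 min RT. Antagonist mode: EC80 dopamine added after 180 s compound read.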
D3 antag – qHTS of D3 Dopamine Receptor Antagonist: qHTS. D(3) dopamine receptor (Homo sapiens), P35462. D3R cells, DiscoveRx beta-arrestin luminescence, antagonist mode; hits give low values. max response, negative = inhibition, %. 360,000 tested, 2.5% active. AID 652054, 2013; in the data active = max response below about -50%; also: % is scaled to controls: 0 for no effect and ±100 for the full control effect
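Cells plated overnight at 1500 cells/well, then exposed to library compounds with dopamine controls for 90 minutes at 37 degrees C. DiscoveRx reagent added for 30–60 minutes at room temperature; luminescence read, quantitative HTS format.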
The depositor's hits bear a star; ? = inconclusive; nt = no result given; ! = repeats disagree. Shown are actives, neighbours in structure and some others; about 6% of the full set was active somewhere.

SMILES	D1 agonist	D1 potentiator	D3 ag	D1 antag	D3 antag
COc1ccc(/C(C)=N/NC(=O)c2ccc(CSc3nncn3C)cc2)cc1	3	-4	-13	-17	1
Cc1ccc(CNC(=O)/C=C/c2c(Cl)cccc2Cl)cc1	6	-2	-1	-36*	10
Cc1oc2c(c(C)cc3oc(=O)c(CC(=O)NCCc4ccccc4F)c(C)c32)c1C	0	1	-19	0	nt
CC[C@@H](C)[C@H](N)C(=O)O	nt	nt	-6	nt	nt
COc1ccc(CN2CCC(C)(Oc3ccc(C(C)=O)cc3)C2)c2ccccc12 (configuration not stated)	nt	nt	-2	nt	-21
CCCCn1c(=N)c(S(=O)(=O)c2ccc(C)cc2)cc2c(=O)n3cc(C)ccc3nc21	5	3	8	-2	nt
COC(=O)c1ccc(NC(=O)CSc2ccccc2)cc1	2	-4	4	-75*	7
COc1ccc(CNC(=O)c2cc3ccccn3n2)c(OC)c1	4	-1	-12	-17	nt
COc1ccc(/C=C/C(=O)c2ccc(O)cc2)cc1COc1ccc(F)cc1	5	-9	-20	7	?
COc1ccc(C=C2CS(=O)(=O)CC(=Cc3ccc(OC)cc3)C2=O)cc1	nt	nt	-8	nt	-64*
COc1ccccc1N1CCN(C(=O)CCc2c[nH]c3ccccc23)CC1	3	0	-2	-38*	-6
CCOc1cc(S(=O)(=O)NCCc2c(C)[nH]c3ccc(C)cc23)ccc1F	4	0	9	4	nt
Cc1cc(F)ccc1-c1cc(C(=O)Nc2ccc(F)cc2)[nH]n1	nt	nt	-22	nt	-58*
Cc1ccc(-n2nc(C(=O)N(C)c3ccc(C)c(C)c3)c3c4ccccc4n(C)c3c2=O)cc1	2	7	-12	6	nt
CCOC(=O)C1CCN(C(c2cccc(F)c2)c2c(O)cc(C)n(Cc3ccco3)c2=O)CC1 (configuration not stated)	2	-4	-16	-7	nt
Cc1ccc2sc(N(CCCN(C)C)C(=O)c3ccc(S(=O)(=O)N4CCCCCC4)cc3)nc2c1C	3	3	-14	16	?
O=C(CN1C(=O)COc2ccccc21)NCCN1CCOCC1	0	-9	2	-18	-11
Cc1nc2scc(C)n2c(=O)c1S(=O)(=O)Nc1cccc(C(F)(F)F)c1	22	-2	6	-24	nt
COc1ccc(N2CCN(C(=O)Cc3coc4ccc(C)cc34)CC2)cc1	1	-1	-10	-68*	nt
CN1CCN(NC(=O)NC2CCCCC2)CC1	28	2	2	-39*	-6
COc1ccc(S(=O)(=O)c2c(Nc3ccc(C)cc3)sc(C(=O)c3ccc4c(c3)OCO4)c2N)cc1	78*	5	3	-38*	nt
CC(C)c1ccc(NC(=O)C2CCCN(S(=O)(=O)c3cccc4cccnc34)C2)cc1 (configuration not stated)	4	4	6	-3	nt
O=C(CSc1nccc(=O)[nH]1)Nc1ccc2c(c1)OCCO2	1	-1	-9	-58*	0
COc1ccccc1N1CCN(C2CCN(C3CCC(c4ccccc4)CC3)CC2)CC1 (configuration not stated)	7	-5	nt	-9	nt
CC1CCN(S(=O)(=O)c2ccc3c(c2)N(CC(=O)N2CCN(c4ccccc4)CC2)C(=O)CO3)CC1	0	0	2	14	nt
SMILES	D1 agonist	D1 potentiator	D3 ag	D1 antag	D3 antag
Cc1cccc(/C=C(\c2nc3ccccc3[nH]2)S(=O)(=O)c2ccccc2)c1	11	-2	-16	-2	-62*
CCOc1cc(NC(=S)Nc2ccc(Cl)cc2)c(OCC)cc1NC(C)=O	9	1	3	-40*	0
COC(c1ccccc1)c1nnc(CCC(=O)N(C)CCCC2CCCC2)o1 (configuration not stated)	6	-3	1	-32*	-1
Cc1cccc(C)c1OCC(O)CNC(C)C (configuration not stated)	21	-7	4	-1	-7
CCCCc1nc2ccccc2c(N)c1CCC (tested in a mixture with another compound)	50*	-5	-22	-47*	1
COc1cccc(CNC(=O)c2cc(-c3ccc(Cl)cc3)n[nH]2)c1	5	-2	6	-5	nt
Fc1ccccc1N1CCN(C(c2ccccn2)c2nnnn2C2CCCCC2)CC1 (configuration not stated)	3	4	0	23	5
Cc1nc2scc(C)n2c(=O)c1S(=O)(=O)Nc1cccc(O)c1	4	-5	2	-48*	nt
COc1ccc(/C=C2\CCc3ccccc3C2=O)cc1Cn1cccn1	18	-9	0	-49*	-11
Cc1ccc(S(=O)(=O)c2c(Nc3ccccc3)sc(C(=O)c3ccc4c(c3)OCO4)c2N)cc1	64*	-1	-13	2	nt
NS(=O)(=O)c1ccc(N=Nc2ccc(O)c3ncccc23)cc1	5	-1	3	3	?
O=C(Nc1ccc(Cc2ccncc2)cc1)c1cccs1	13	-8	31*	2	-19
CSc1ccc(CNCCCSc2ncccn2)cc1	5	-1	-9	27	?
Cc1csc(Sc2ccc([N+](=O)[O-])cc2C(=O)OCC(=O)NC2CCCC(C)C2C)n1 (configuration not stated)	1	3	-2	-32*	-12
Cc1[nH]nc2c1C(c1ccc(-c3ccc(Cl)cc3)o1)C(C#N)=C(N)O2 (configuration not stated)	3	-4	-3	-3	-2
CC(C(O)c1ccc(O)cc1)N1CCC(Cc2ccccc2)CC1 (configuration not stated)	7	-3	-91	-50*	-88*!
Cc1cc(C)cc(NC(=O)c2cccc3c2C(=O)N(C2CCCCC2)C3)c1	0	-4	2	-1	9
COc1cc(N2CCCC2)c(OC)cc1/C=c1/sc2nc3ccccc3n2c1=O	47*	-6	nt	-18	nt
CCCOc1ccc(NC(=O)CC2C(=O)N(c3cccc(OC)c3)C(=O)N2Cc2cccs2)cc1 (configuration not stated)	2	1	2	2	nt
NC(=O)c1c(NC(=O)CS(=O)(=O)c2ccc(Cl)cc2)sc2c1CCCC2	0	-2	-5	nt	nt
N#Cc1ccccc1Cn1c(=O)n(-c2ccc(F)c(Cl)c2)c(=O)c2sccc21	4	0	-4	-13	nt
CC(C)c1ccc(/C=C2\NC(=S)N(Cc3cccnc3)C2=O)cc1	0	-4	21	-37*	67
O=S(=O)(c1cccc(C(F)(F)F)c1)N1CCC(Oc2ccc(-n3cnnn3)cc2)CC1	3	-2	2	-19	nt
CCOC(=O)c1cnn(-c2ccccc2)c1NC(=O)C(F)(F)C(F)(F)C(F)(F)F	5	18	-4	-17	-68*
O=C(N/N=C/c1cc([N+](=O)[O-])ccc1O)C1CCCCC1	3	-2	-11	-2	-88*
CN(C)CCCN(C(=O)CCOc1ccccc1)c1nc2ccc(F)cc2s1	1	-2	-24	7	-91*
